Test results as given in the supplement of paper PMC6555819.

Experiments:
Assay in all cases: PBM binding z-score (relative to random genomic background probes); higher = stronger binding; sequences stand for … in GC…GCGATTGACAGCGTAGAATGAAGG
[1] = test system: RARb homodimer (NR concentration 270 nM)
In short: (§1)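 For binding z-scores, the reference was random background probes on custom Agilent 4×180K protein-binding microarrays. These arrays were incubated 1 h with ligand-free nuclear receptor dimers in PBS pH 7.4, 2% milk, 0.02% Triton X-100, 1 mM DTT, 0.2 mg/mL BSA and 0.4 mg/ml salmon testes DNA. Fluorescence was scanned after antibody detection of each partner (one per run) and regression-normalized.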

[2] = test system: RARg:RXRa (NR concentration 270 nM, RXRa partner concentration 90 nM)
In short: as §1

[3] = test system: RARg homodimer (NR concentration 270 nM)
In short: as §1

[4] = test system: RXRa DBDmut IVT, anti-RXR (DBD mutation: RXRa K156A/R161A, NR concentration 90 nM)
In short: as §1

[5] = test system: RXRa homodimer (NR concentration 180 nM)
In short: as §1

[6] = test system: THRa:RXRa (NR concentration 90 nM, RXRa partner concentration 90 nM)
In short: as §1

[7] = test system: THRa homodimer (NR concentration 90 nM)
In short: as §1

[8] = test system: VDR:RXRa (NR concentration 270 nM, RXRa partner concentration 90 nM)
In short: as §1

[9] = test system: VDR homodimer (NR concentration 270 nM)
In short: as §1

Sequence | PBM binding z-score [1] | PBM binding z-score [2] | PBM binding z-score [3] | PBM binding z-score [4] | PBM binding z-score [5] | PBM binding z-score [6] | PBM binding z-score [7] | PBM binding z-score [8] | PBM binding z-score [9]
TAGCCTAGGTCATTCTGGGGCCAGTATAGAAAGC | 2.94 | 4.85 | 3.81 | 1.87 | 2.52 | 3.62 | 0.956 | 2.88 | 1.11
AATACCGGGTCATCGTAGGCCAGAGTACGCACAG | 3.19 | 4.84 | 4.28 | 2.45 | 5.06 | 4.59 | 1.69 | 4.42 | 3.06
TCTTGTAGATAAACAGGAGGTTAAGAAAGATCGA | 0.563 | 0.413 | 0.451 | 0.64 | 0.929 | 0.693 | -0.428 | 0.873 | -0.0637
ATACCAAGGTGATCGTGAGCTCGTTGATACTAAC | 0.153 | -0.0277 | 0.19 | -0.225 | 0.139 | 0.678 | 0.422 | -0.0163 | -0.219
CCTACTGGGCCATTCAGATGTCATTGATCATATG | 0.108 | 0.278 | 0.389 | 0.148 | -0.34 | -0.291 | -0.95 | -0.54 | -0.52
CATACAGGGTTAGCTAGGCCAGAGTAGGGACGGC | 0.276 | 0.782 | 0.633 | -0.487 | 0.914 | 0.66 | -0.483 | 0.398 | -0.636
AATACTGGGTCACTAGGCCAGAGTAGGTACGAAT | 2.47 | 2.99 | 3.54 | 0.506 | 2.37 | 1.81 | 0.283 | 1.47 | 0.859
CGAACTAGGTCATTGTCAGGACAGTGAATAGTAA | 2.62 | 4.33 | 4.35 | 2.31 | 2.37 | 4.27 | 2.09 | 2.52 | 1.82
CCAGACAGGTGAAAGGTGACTCAGTCTGGTACGC | 1.63 | 2.35 | 1.15 | -0.229 | 3.18 | 1.44 | 0.239 | 1.3 | 0.14
TCTAGCAGGCCAGAGGGACACTCAAGAGGTACGG | 0.146 | -0.0485 | 0.179 | -0.19 | 0.112 | -0.54 | -0.905 | -0.463 | -0.834
TCTTGTAGCTCAATAGAGGTTAAGAAAGTGCGCT | 0.952 | 0.354 | 0.113 | 0.261 | 0.994 | 1.27 | -0.704 | 1.32 | -0.137
ATCTATAGGTAAAGATAGTTCAGTGAATGCAAAT | 1.07 | 0.887 | 0.972 | 0.0561 | 0.775 | 0.89 | 0.0462 | 1 | 0.507
GGAACGAGGGCAACGTTGATAGCATCTGTCGACG | 0.961 | 1.37 | 1.79 | 1.56 | 0.986 | 0.981 | -0.186 | 0.229 | -0.00307
CCGAGTAGGTTATGGGGCATTCATGCAACGGTGA | 0.909 | 0.699 | 0.725 | 0.0977 | 0.697 | 0.148 | -0.334 | 0.118 | 0.21
TCATATAGGTAAATACTAGGTGAAAGTCCGATCT | 0.493 | 0.573 | 0.709 | 1.89 | 1 | 1.49 | 0.718 | 1.19 | 0.521
CAAACTAGGTCAGAGAGGTCAAAGTCCGTGCGTA | 5.19 | 6.39 | 6.79 | 2.74 | 7.07 | 4.43 | 2.45 | 7.57 | 6.12
CCGACTGGGGCAAGGTTAGCATAACGCACAGCCA | 0.752 | 0.574 | 0.814 | -0.5 | 0.57 | 0.333 | -0.266 | -0.429 | -0.191
TATACAGGGTCAAAGGCCAGATTACGAATGTCGA | 3.49 | 5.72 | 4.99 | 3.29 | 6.99 | 3.6 | 0.972 | 4.85 | 2.54
CCATACAGGTGAGAAGGTAACTCAGCCTCGATTA | 0.666 | 0.662 | 0.72 | 0.319 | 0.539 | 0.148 | 0.348 | 0.121 | -0.195
TCCTGTAGATCAGCAGGTTAAGAAAGCTGGCCAA | -0.00726 | -0.0905 | -0.286 | 0.636 | 0.412 | 0.129 | -0.526 | 0.177 | -0.526
CCTACTGGGCCACGAAAGGTCATCGATTCAGTGA | 4.88 | 5.15 | 4.75 | 0.398 | 5.62 | 4 | 1.08 | 4.24 | 1.56
CATCAAAGTTCAACTAAGGTAACGTAAAGCACGC | 4.32 | 5.94 | 6.82 | 4.67 | 5.76 | 5.1 | 2.29 | 4.98 | 4.37
TCGAGTAGGTTAGGGGCATTCGGAATGGCGTCGA | 0.742 | 0.5 | -0.0301 | 0.0579 | 0.52 | 0.777 | 0.132 | 0.55 | 0.956
GATACAGGGTCGAGGCCAGAGTACGCGTATTGAT | 1.31 | 1.98 | 1.9 | 0.497 | 2.13 | 1.67 | 0.075 | 1.41 | 0.897
CCAGACAGGTGAGAGGTAACTCAGTCTGGTACGC | 0.491 | 0.564 | 0.526 | -0.348 | 0.784 | 0.574 | -0.109 | -0.0647 | -0.514
GCTGCTAGGTCAACTGATGATCAGCTAAAGCTCG | 3.3 | 4.46 | 5.15 | 1.46 | 2.75 | 2.85 | 0.808 | 1.38 | -0.0271
